The nature of assay [1]: NCI Yeast Anticancer Drug Screen. Data for the rad50 strain (AID 155).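 Also: 0% = growth of vehicle-only cultures of the same strain.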 To be noted: S. cerevisiae rad50 strain growth inhibition; at 50.0 µM; active compounds read high. Summed up: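 Growth of the mutant yeast was measured after compound exposure and referenced to vehicle-treated cultures.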
Assay [2] is described as follows: NCI Yeast Anticancer Drug Screen. Data for the mec2-1 strain (AID 157). To be noted: S. cerevisiae mec2-1 strain, at 50.0 µM, active compounds read high. Summed up: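 Using mec2-1 yeast: add compound, measure growth, express inhibition versus vehicle-treated cultures.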
A short description of assay [3]: NCI Yeast Anticancer Drug Screen. Data for the sgs1 mgt1 strain (AID 161).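 Also: 0% = growth of cultures given vehicle only.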 To be noted: S. cerevisiae sgs1 mgt1 strain, at 50.0 µM, active compounds read high. Summed up: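 Percent growth inhibition was derived by comparing compound-exposed mutant yeast with vehicle-exposed cultures. The strain carries alterations in DNA damage repair.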
Assay [4] can be described thus: NCI Yeast Anticancer Drug Screen. Data for the cln2 rad14 strain (AID 165).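 Also: 0% = growth equal to vehicle treated cultures.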 The conditions noted are these: S. cerevisiae cln2 rad14 strain, at 50.0 µM, active compounds read high. Summed up: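 Yeast strain cln2 rad14, bearing defects in cell cycle control and DNA repair, serves as the test system; values reflect growth inhibition compared with vehicle.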
The nature of assay [5]: NCI Yeast Anticancer Drug Screen. Data for the bub3 strain (AID 167). To be noted: S. cerevisiae bub3 mutant strain, at 50.0 µM, active compounds read high. Summed up:
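Whole-cell yeast assay. The mutant strain was incubated with compounds, and growth inhibition was determined by comparison with vehicle-treated cells.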

Assay [6] in a line: NCI Yeast Anticancer Drug Screen. Data for the mlh1 rad18 strain (AID 175). The conditions noted are these: S. cerevisiae mlh1 rad18 strain growth inhibition; at 50.0 µM; active compounds read high. Summed up:
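Steps: expose repair-defective yeast to compound; measure growth; express inhibition against vehicle-treated controls.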

Experimental findings from PubChem BioAssay (NCI) are described below.

Molecules are shown by their SMILES. Compounds without any hit were thinned out: in the full panel of roughly 79,000, 15% have a hit. Values without a mark were called inactive. The source made the active and inactive calls. Rule as the data show it: active = growth inhibition above about 70%; inactive = the rest.

For `COc1ccccc1NC(=O)C1=C(C)NC(C)=C(C(=O)Nc2ccccc2OC)C1c1ccc(C(C)C)cc1`, the growth inhibition in assay [1] was 18.2%; in assay [2], 3.35%; in assay [3] it was 11.8%; in assay [4] it was 29.6%; in assay [5], -11.8%; in assay [6] it was 33.8%.

For the compound `CC1CNC2C(C)C3C(CC4C5CCC6CC(N=Cc7ccccc7O)CCC6(C)C5CCC43C)OC2(O)C1` (stereo unspecified), the growth inhibition in assay [1] was 25.8%; in assay [2], -6.2%; in assay [3], -4.3%; in assay [4] it was -3.95%; in assay [5], 0.3%; in assay [6] it was 0.55%.

Take `O=C(Oc1ccc2ccccc2c1CN1CCOCC1)c1ccc([N+](=O)[O-])cc1`: the growth inhibition in assay [1] was 45.8%; in assay [2], 29.9%; in assay [3], 33.8%; in assay [4], 30.1%; in assay [5], 35.5%; in assay [6], 52%.

`CCCCCCCC/C=C\CCCCCCCC(=O)O`: the growth inhibition in assay [1] is 10.1%; in assay [2], -23.1%; in assay [3], -2.2%; in assay [4] it was -22.9%; in assay [5] it was -27.1%; in assay [6], -15.7%.

As to `CCOC(=O)CC1(C)SCCN1C(N)=O` (stereo unspecified), the growth inhibition is 2.25% in assay [1]; 4.35% in assay [2]; -5.85% in assay [3]; -26.3% in assay [4]; 4% in assay [5]; -10.2% in assay [6].

For `CC(C#N)OCCO` (stereo unspecified), the growth inhibition is 9.3% in assay [1]; -2.3% in assay [2]; 7.85% in assay [3]; -1.85% in assay [4]; -6.7% in assay [5]; 5.15% in assay [6].

For the compound `Fc1ccc(-c2ncc(-c3ccccc3)o2)cc1`, the growth inhibition in assay [1] is 0.95%; in assay [2] it was -22.9%; in assay [3], 5.45%; in assay [4], 0.05%; in assay [5], -14.8%; in assay [6] it was -12.9%.

On to `CC(=O)Nc1ccc(S(=O)(=O)NNc2nc(N3CCCC3)nc(N3CCCC3)n2)cc1`, for which the growth inhibition in assay [1] is 1.7%; in assay [2], -8.1%; in assay [3], -14.4%; in assay [4] it was 1.8%; in assay [5], -1.25%; in assay [6], 2.15%.

As to `CC1(C)SC(N=C=Nc2ccccc2)CN1C=O` (stereo unspecified), the growth inhibition in assay [1] was 8.55%; in assay [2], 1.85%; in assay [3] it was -14.4%; in assay [4] it was -10.1%; in assay [5], 9.5%; in assay [6], -0.4%.

Consider `CC[n+]1c(COCCOc2ccccc2)sc2cc3c(cc21)OCO3`, for which the growth inhibition in assay [1] was -23.4%; in assay [2] it was -11.4%; in assay [3], -0.35%; in assay [4], 12%; in assay [5] it was 2.55%; in assay [6], -18.1%.

As to `[O-][n+]1cc(N=Nc2ccc(Cl)cc2)nn1-c1ccc(Cl)cc1`, the growth inhibition in assay [1] was -11.6%; in assay [2], -33.8%; in assay [3], -8.5%; in assay [4], 9.85%; in assay [5], -1.1%; in assay [6], -14.3%.

With `CCc1ccccc1NC(=S)NC1CCCCC1`, the growth inhibition was -2.7% in assay [1]; -8.85% in assay [2]; 0.05% in assay [3]; -18.5% in assay [4]; 32.2% in assay [5]; -5.6% in assay [6].

`CCOC(=O)CNC(N)=O`: the growth inhibition in assay [1] is 33.6%; in assay [2], 15.3%; in assay [3] it was -19.5%; in assay [4], 19.4%; in assay [5], 23.8%; in assay [6], 5.2%.

Consider `O=C1CN(CCCCl)CC(=O)N2Cc3ccccc3CN12`, for which the growth inhibition is -9.05% in assay [1]; 5.3% in assay [2]; -15.7% in assay [3]; -10.1% in assay [4]; -3.7% in assay [5]; -20.1% in assay [6].

Turning to `[Mn].[NH-]C(CSSCC(N)C(=O)O)C(=O)O` (stereo unspecified), the growth inhibition in assay [1] was -2.45%; in assay [2], -0.4%; in assay [3], -1%; in assay [4], 5.5%; in assay [5], 22.6%; in assay [6], 9%.

For `CCCC/C(CC)=N\N=C(/CC)CCCC`, the growth inhibition in assay [1] was 7.3%; in assay [2], 7.2%; in assay [3] it was 17.9%; in assay [4], -28.2%; in assay [5] it was 3.15%; in assay [6], 17.5%.

For `O=C(O)CCC(=O)c1ccc2c3c1CCCC3CC2` (stereo unspecified), the growth inhibition in assay [1] was 52.8%; in assay [2], 51.5%; in assay [3] it was 48.5%; in assay [4] it was 29%; in assay [5] it was 17.2%; in assay [6] it was 70.7% (active).

In the case of `CC(=O)Oc1cc(C)c(OC(C)=O)cc1C`, the growth inhibition is -11.3% in assay [1]; -14.3% in assay [2]; 3.1% in assay [3]; -1.85% in assay [4]; 16.9% in assay [5]; 14.3% in assay [6].

For the compound `C[C@@H]1C[C@H]2[C@@H]3CCC4=CC(=O)C=C[C@]4(C)[C@@]3(F)[C@@H](O)C[C@]2(C)[C@@]1(O)C(=O)CO`, the growth inhibition in assay [1] is 11.8%; in assay [2], -22.3%; in assay [3] it was -16.2%; in assay [4], 3.45%; in assay [5] it was -5.1%; in assay [6], 28.1%.

Regarding `[O-]/[N+](=C\c1cccc(O)c1)c1ccccc1`, the growth inhibition is -1.75% in assay [1]; 16.4% in assay [2]; 11.8% in assay [3]; -21.2% in assay [4]; -5.5% in assay [5]; 15% in assay [6].

Turning to `CCN(CC)CCN1Cc2ccccc2C1`, the growth inhibition was -4.8% in assay [1]; 3.85% in assay [2]; -1.7% in assay [3]; -14.1% in assay [4]; 7.4% in assay [5]; 2.45% in assay [6].
